# Laboratory results as given in PubChem BioAssay AID1159580 (chemical genetic matrix, 2015).
# Out of some 5,500 compounds screened, about 2,000 (36%) were called active. Not shown: some 18% with an inconclusive outcome. The list shows a part of the results. Unmarked numbers belong to inactive results. Cut-off read from the data, not from the text of the source: active = normalized growth mostly below about 0.91 (no sharp cut-off); inconclusive = no clear call, values can overlap the other calls; inactive = mostly above about 0.92.
# Test: chemical genetic growth profiling, strain panel (AID 1159580);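 note: tested at 20 µM; growth read once vehicle control cultures reached saturation at 30 °C; 1 = growth at the plate median or of vehicle wells; lower values mean less growth of the strain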
# Conditions: S. cerevisiae deletion strains, growth OD
# [1] = locus YAR019C, strain CDC15, active compounds read low
# [2] = locus YBL105C, strain PKC1, active compounds read low
# [3] = locus YBR135W, strain CKS1, active compounds read low
# [4] = locus YBR136W, strain MEC1, active compounds read low
# [5] = locus YBR160W, strain CDC28, active compounds read low
# [6] = locus YDL017W, strain CDC7, active compounds read low
# [7] = locus YDL028C, strain MPS1, active compounds read low
# [8] = locus YDL101C, strain DUN1, active compounds read low
# [9] = locus YDL108W, strain KIN28, active compounds read low
# [10] = locus YDL132W, strain cdc53, active compounds read low
# [11] = locus YDL214C, strain PRR2, active compounds read low
# [12] = locus YDR052C, strain DBF4, active compounds read low
# [13] = locus YDR054C, strain cdc34, active compounds read low
# [14] = locus YDR226W, strain ADK1, active compounds read low
# [15] = locus YDR477W, strain SNF1, active compounds read low
# [16] = locus YER123W, strain YCK3, active compounds read low
# [17] = locus YER133W, strain GLC7, active compounds read low
# [18] = locus YFL009W, strain cdc4, active compounds read low
# [19] = locus YFL029C, strain CAK1, active compounds read low
# [20] = locus YFR003C, strain YPI1, active compounds read low
# [21] = locus YFR019W, strain FAB1, active compounds read low
# [22] = locus YFR028C, strain CDC14, active compounds read low
# [23] = locus YGR040W, strain KSS1, active compounds read low
# [24] = locus YGR052W, strain FMP48, active compounds read low
# [25] = locus YGR092W, strain DBF2, active compounds read low
# [26] = locus YHR030C, strain SLT2, active compounds read low
# [27] = locus YHR079C, strain IRE1, active compounds read low
# [28] = locus YHR082C, strain KSP1, active compounds read low
# [29] = locus YHR205W, strain SCH9, active compounds read low
# [30] = locus YIL147C, strain SLN1, active compounds read low
# [31] = locus YJL095W, strain BCK1, active compounds read low
# [32] = locus YJL128C, strain PBS2, active compounds read low
# [33] = locus YJL157C, strain FAR1, active compounds read low
# [34] = locus YJR016C, strain ILV3, active compounds read low
# [35] = locus YJR066W, strain TOR1 (second series), active compounds read low
# [36] = locus YJR066W, strain TOR1, active compounds read low
# [37] = locus YKL048C, strain ELM1, active compounds read low
# [38] = locus YKL101W, strain HSL1, active compounds read low
# [39] = locus YKL193C, strain SDS22, active compounds read low
# [40] = locus YKL203C, strain TOR2, active compounds read low
# [41] = locus YLR113W, strain HOG1, active compounds read low
# [42] = locus YLR133W, strain CKI1, active compounds read low
# [43] = locus YLR403W, strain SFP1, active compounds read low
# [44] = locus YML070W, strain DAK1, active compounds read low
# [45] = locus YMR001C, strain CDC5, active compounds read low
# [46] = locus YMR205C, strain PFK2 (second series), active compounds read low
# [47] = locus YMR277W, strain FCP1, active compounds read low
# [48] = locus YNL006W, strain LST8, active compounds read low
# [49] = locus YNL020C, strain ARK1, active compounds read low
# [50] = locus YNL161W, strain CBK1, active compounds read low
# [51] = locus YNL183C, strain NPR1, active compounds read low
# [52] = locus YNL207W, strain RIO2, active compounds read low
# [53] = locus YNL222W, strain SSU72, active compounds read low
# [54] = locus YNL307C, strain MCK1 (second series), active compounds read low
# [55] = locus YOL078W, strain AVO1, active compounds read low
# [56] = locus YOL136C, strain PFK27, active compounds read low
# [57] = locus YOR061W, strain CKA2, active compounds read low
# [58] = locus YOR119C, strain RIO1, active compounds read low
# [59] = locus YOR231W, strain MKK1, active compounds read low
# [60] = locus YOR329C, strain SCD5, active compounds read low
# [61] = locus YPL031C, strain PHO85, active compounds read low
# [62] = locus YPL153C, strain RAD53, active compounds read low
# [63] = locus YPL204W, strain HRR25, active compounds read low
# [64] = locus YPL209C, strain IPL1, active compounds read low
# [65] = locus YPL256C, strain CLN2, active compounds read low
# [66] = locus YPR025C, strain CCL1, active compounds read low
# [67] = locus YPR106W, strain ISR1, active compounds read low
# [68] = locus YPR111W, strain DBF20, active compounds read low
# [69] = strain NNK1, active compounds read low
# [70] = strain TSCII, active compounds read low
smiles,measurement,setting,value
O=C1OC(c2ccccc2)=C/C1=C/c1ccccc1,normalized growth,[1],0.952
same,normalized growth,[2],0.953
same,normalized growth,[3],0.942
same,normalized growth,[4],0.953
same,normalized growth,[5],0.943
same,normalized growth,[6],0.95
same,normalized growth,[7],0.923
same,normalized growth,[8],0.966
same,normalized growth,[9],0.925
same,normalized growth,[10],0.96
same,normalized growth,[11],0.604 (active)
same,normalized growth,[12],0.969
same,normalized growth,[13],0.962
same,normalized growth,[14],0.944
same,normalized growth,[15],0.635 (active)
same,normalized growth,[16],0.869
same,normalized growth,[17],0.725
same,normalized growth,[18],0.961
same,normalized growth,[19],0.925
same,normalized growth,[20],0.956
same,normalized growth,[21],0.946
same,normalized growth,[22],0.948
same,normalized growth,[23],0.674 (active)
same,normalized growth,[24],0.353 (active)
same,normalized growth,[25],0.855
same,normalized growth,[26],0.506 (active)
same,normalized growth,[27],0.934
same,normalized growth,[28],0.522 (active)
same,normalized growth,[29],0.514 (active)
same,normalized growth,[30],0.955
same,normalized growth,[31],0.669
same,normalized growth,[32],1
same,normalized growth,[33],0.761
same,normalized growth,[34],0.954
same,normalized growth,[35],0.861
same,normalized growth,[36],0.461 (active)
same,normalized growth,[37],0.889
same,normalized growth,[38],0.797
same,normalized growth,[39],0.948
same,normalized growth,[40],0.614 (active)
same,normalized growth,[41],0.714 (active)
same,normalized growth,[42],0.843
same,normalized growth,[43],0.611 (active)
same,normalized growth,[44],0.892
same,normalized growth,[45],0.951
same,normalized growth,[46],0.843
same,normalized growth,[47],0.918
same,normalized growth,[48],0.956
same,normalized growth,[49],0.9
same,normalized growth,[50],0.945
same,normalized growth,[51],0.188 (active)
same,normalized growth,[52],0.951
same,normalized growth,[53],0.932
same,normalized growth,[54],0.95
same,normalized growth,[55],0.954
same,normalized growth,[56],0.914
same,normalized growth,[57],0.844
same,normalized growth,[58],0.519 (active)
same,normalized growth,[59],0.943
same,normalized growth,[60],0.961
same,normalized growth,[61],0.758
same,normalized growth,[62],0.798
same,normalized growth,[63],0.839
same,normalized growth,[64],0.947
same,normalized growth,[65],0.793 (active)
same,normalized growth,[66],0.945
same,normalized growth,[67],0.981
same,normalized growth,[68],0.964
same,normalized growth,[69],0.949
same,normalized growth,[70],0.93
NC(=O)c1ccc(OCC(O)CN2CC=C(c3ccc(F)cc3)CC2)cc1 (stereo not given),normalized growth,"locus YAL040C, strain CLN3, active compounds read low",1.06
same,normalized growth,"locus YCL061C, strain MRC1 (second series), active compounds read low",0.982
same,normalized growth,"locus YDR150W, strain NUM1, active compounds read low",1.01
same,normalized growth,"locus YDR363W, strain ESC2, active compounds read low",0.964
same,normalized growth,"locus YER002W, strain NOP16, active compounds read low",1.01
same,normalized growth,"locus YMR263W, strain SAP30, active compounds read low",0.98
same,normalized growth,"locus YMR307W, strain GAS1, active compounds read low",0.998
same,normalized growth,"locus YNL128W, strain TEP1, active compounds read low",1.01
same,normalized growth,"locus YNL175C, strain NOP13, active compounds read low",1.03
same,normalized growth,"locus YNL197C, strain WHI3, active compounds read low",1
same,normalized growth,"locus YNL224C, strain SQS1, active compounds read low",1.01
same,normalized growth,"locus YNL322C, strain KRE1, active compounds read low",0.962
same,normalized growth,"locus YOR083W, strain WHI5 (second series), active compounds read low",1
same,normalized growth,"locus YPL055C, strain LGE1, active compounds read low",0.98
COc1ccc(N=C2SCC(c3ccc(C)cc3)=NN2CCO)cc1,normalized growth,[1],0.975
same,normalized growth,[2],0.985
same,normalized growth,[3],0.979
same,normalized growth,[4],0.972
same,normalized growth,[5],0.982
same,normalized growth,[6],0.982
same,normalized growth,[7],0.971
same,normalized growth,[8],0.982
same,normalized growth,[9],0.981
same,normalized growth,[10],0.98
same,normalized growth,[11],0.975
same,normalized growth,[12],0.988
same,normalized growth,[13],0.979
same,normalized growth,[14],0.981
same,normalized growth,[15],0.958
same,normalized growth,[16],0.943
same,normalized growth,[17],0.971
same,normalized growth,[18],0.972
same,normalized growth,[19],0.964
same,normalized growth,[20],0.98
same,normalized growth,[21],0.985
same,normalized growth,[22],0.972
same,normalized growth,[23],0.961
same,normalized growth,[24],1.01
same,normalized growth,[25],0.947
same,normalized growth,[26],0.95
same,normalized growth,[27],0.968
same,normalized growth,[28],0.991
same,normalized growth,[29],0.987
same,normalized growth,[30],0.977
same,normalized growth,[31],0.973
same,normalized growth,[32],0.955
same,normalized growth,[33],0.979
same,normalized growth,[34],0.979
same,normalized growth,[35],0.925
same,normalized growth,[36],0.962
same,normalized growth,[37],0.997
same,normalized growth,"locus YKL067W, strain YNK1, active compounds read low",0.971
same,normalized growth,[38],0.976
same,normalized growth,[39],0.975
same,normalized growth,[40],1.02
same,normalized growth,[41],0.915
same,normalized growth,[42],0.976
same,normalized growth,[43],0.976
same,normalized growth,[44],0.956
same,normalized growth,[45],0.984
same,normalized growth,[46],0.971
same,normalized growth,[47],0.978
same,normalized growth,[48],0.986
same,normalized growth,[49],0.983
same,normalized growth,[50],0.978
same,normalized growth,[51],0.941
same,normalized growth,[52],0.978
same,normalized growth,[53],0.972
same,normalized growth,[54],0.98
same,normalized growth,[55],0.977
same,normalized growth,[56],0.96
same,normalized growth,[57],0.983
same,normalized growth,[58],0.999
same,normalized growth,[59],0.963
same,normalized growth,[60],0.983
same,normalized growth,[61],0.969
same,normalized growth,[62],0.97
same,normalized growth,[63],0.961
same,normalized growth,[64],0.977
same,normalized growth,[65],0.946
same,normalized growth,[66],0.985
same,normalized growth,[67],0.979
same,normalized growth,[68],0.968
same,normalized growth,[69],0.983
same,normalized growth,[70],0.982
